Screens: PubChem, National Center for Advancing Translational Sciences (NCATS)
Rab9 promoter act: qHTS Assay for Rab9 Promoter Activators; Huh7 Rab9 promoter-luciferase reporter, luminescence, 24 h; Potency, µM (highest dose often 9.22 µM), inactives show top-dose activation, negative = inhibition, most hits filed as activators; actives 2.8% (n = 320,000); also: % of control where 0% means no effect; nearly all actives have a fitted effect of over 60% in size
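Steps: seed 1500 Huh7 Rab9-luc cells per well, rest 2 h at 37 °C; add compound in DMSO; incubate 24 h; add luciferase reagent, 10 min ambient; read luminescence.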
FLuc counter: qHTS profiling assay for firefly luciferase inhibitor/activator using purifed enzyme and Km concentrations of substrates (counterscreen for miR-21 project); Luciferin 4-monooxygenase (Photinus pyralis), P08659; Potency, µM (doses to about 57.5 µM), for the others: top-dose activity change, negative = inhibition, usual class: inhibitors; purified FLuc, Km substrates, luminescence inhibition; actives 6.9% (n = 360,000);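 also: plate controls were vehicle for no effect and reference inhibitor for full effect; nearly all actives have a fitted effect of over 55% in size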
Target sequence (P08659 whole entry, looked up): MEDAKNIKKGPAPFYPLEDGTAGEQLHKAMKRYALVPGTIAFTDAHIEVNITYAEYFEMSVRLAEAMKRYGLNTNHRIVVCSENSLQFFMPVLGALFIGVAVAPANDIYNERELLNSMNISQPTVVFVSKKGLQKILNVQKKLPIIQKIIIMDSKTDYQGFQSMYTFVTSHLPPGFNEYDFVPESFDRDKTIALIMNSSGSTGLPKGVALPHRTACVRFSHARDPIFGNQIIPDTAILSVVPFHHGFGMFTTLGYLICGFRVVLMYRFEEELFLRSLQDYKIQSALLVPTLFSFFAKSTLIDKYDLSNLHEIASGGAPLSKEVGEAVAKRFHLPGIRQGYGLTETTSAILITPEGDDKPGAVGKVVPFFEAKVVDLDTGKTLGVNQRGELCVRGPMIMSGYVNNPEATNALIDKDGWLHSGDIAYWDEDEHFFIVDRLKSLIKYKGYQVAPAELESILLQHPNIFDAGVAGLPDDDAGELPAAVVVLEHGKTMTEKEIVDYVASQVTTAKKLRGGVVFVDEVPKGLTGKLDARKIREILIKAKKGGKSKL
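Purified P. pyralis luciferase, 10 nM final, with Km-level 10 uM D-luciferin and 10 uM ATP in 50 mM Tris acetate pH 7.5, 10 mM Mg acetate, 0.01% Tween-20, 0.05% BSA; 6-point qHTS titration about 60 µM downward; luminescence read.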
NPC1 promoter act: qHTS Assay for NPC1 Promoter Activators. Huh7 NPC1 promoter luciferase reporter, 24 h. Potency, µM (series often up to 9.22 µM), inactives show at the highest dose activation, most hits filed as activators. actives 2.4% (n = 320,000); also: % of control where 0% means no effect; nearly all actives have a fitted effect of over 60% in size
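Stable NPC1-promoter luciferase Huh7 line; cpd (DMSO) 24 h, 37 °C, 5% CO2; Amplite luciferase reagent 10 min RT; luminescence readout. qHTS format.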
ELG1 DNA repair: qHTS screen for small molecules that inhibit ELG1-dependent DNA repair in human embryonic kidney (HEK293T) cells expressing luciferase-tagged ELG1; HEK293T ELG1-luciferase reporter, luminescence, 16 h; DNA damage induced by 5-fluorouridine; Potency, µM (top dose mostly 46.1 µM), for the others: at the top dose activity change, negative = inhibition, hits mostly inhibitors; actives 2.3% (n = 330,000); also: % is scaled to controls: 0 for no effect and ±100 for the full control effect; nearly all actives have a fitted effect of over 55% in size
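Quantitative HTS, concentration-response format. 2,000 cells/well co-treated with 5-fluorouridine and compound, 16 hr in 5% CO2 at 37 °C; ONE-Glo luminescence read after 30 min.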
SMN2 splice up: qHTS Assay for Enhancers of SMN2 Splice Variant Expression; HEK293 SMN2-luciferase splicing reporter, luminescence, 30-36 h; Potency, µM (top dose mostly 46.1 µM), inactives show at the highest dose activity change, positive = activation, usual class: activators; actives 2.8% (n = 210,000); AID 1458, 2008; also: % of control where 0% means no effect; nearly all actives have a fitted effect of over 55% in size
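HEK293 cells carry an SMN2 minigene-luciferase reporter in which exon 7 inclusion puts luciferase in frame. Cells were seeded at 2000 cells/well, attached for 10-12 hours, then exposed to compounds for 30-36 hours at 37C before ONE-Glo luminescence.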
ELG1 genotoxic: qHTS screen for small molecules that induce genotoxicity in human embryonic kidney (HEK293T) cells expressing luciferase-tagged ELG1. HEK293T ELG1-luciferase reporter, luminescence, 16 h. Potency, µM (series often up to 46 µM), without a hit: at the top dose activity change, positive = activation, usual class: activators. actives 1.3% (n = 330,000). AID 504466, 2011; also: % of control where 0% means no effect; nearly all actives have a fitted effect of over 60% in size
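Screening used a luciferase reporter fused to human ELG1 in HEK293T cells. Luminescence was read on a CCD plate imager after 16 hr exposure and 30 min ONE-Glo incubation.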
* hit, by the source's call; ? = inconclusive; · = no result given. Only some compounds are listed: those with a hit (about 9.2% of all), similar ones and a draw of the others. Calls follow the shape of the dose curve; as a rule, active = well fitted curve in the direction sought with a large enough effect; inconclusive = small, poorly fitted or top-dose-only effect, or another doubt; inactive = no such curve, though single readings can be large; an effect the other way counts as inactive or inconclusive. Potency is read from the fitted curve at half-maximal effect.

SMILES | Rab9 promoter act | FLuc counter | NPC1 promoter act | ELG1 DNA repair | SMN2 splice up | ELG1 genotoxic
COc1ccc(C(=O)OCC(=O)c2ccc(CNC(C)=O)s2)cc1 | 22.8% | 10.7µM* | 9.5% | ? | · | 0.7%
CCN1CCN(c2ccc(S(=O)(=O)N3CCCCC3)cc2NC(=O)COc2ccc(Cl)c(C)c2)CC1 | 1.4% | -1.1% | 0.3% | 23.1µM* | · | -19.4%
COc1ccc(OC)c(CNn2c(-c3cccc(C)c3)nc3ccccc3c2=O)c1 | -3.6% | -16.1% | -2.9% | 18.4µM* | -14.7% | -9.3%
COc1cc(/C=C2\SC(=O)N(CCNC(=O)c3c(C)noc3C)C2=O)cc(OC)c1OC | · | · | · | 18.3µM* | · | -1.2%
CCOc1ccc(NC(=O)CSc2nnc(NC(=O)C3CC3)s2)cc1 | 0.4% | -1.6% | -3.9% | 8.8% | · | ?
Cc1cc(NS(=O)(=O)c2ccc(NC(=O)/C=C/c3cccc(Cl)c3)cc2)no1 | 9.7% | ? | -2.8% | 3.1% | · | 3.0%
CCOc1ccc(C(=O)NN2CCOCC2)cc1 | 7.7% | 2.0% | -0.5% | 6.6% | · | 0.9%
c1ccc(Nc2nc(-c3ccncc3)nc3ccccc23)cc1 | -3.8% | -0.6% | -1.3% | 2.06µM* | -30.7% | 5.9%
CN(C)S(=O)(=O)c1cccc(NC(=O)c2cccc(S(=O)(=O)N3CCc4ccccc43)c2)c1 | -16.3% | · | -13.2% | 16.4µM* | · | -3.7%
COc1ccc(/C=N/Nc2nc(N3CCCC3)nc(N3CCCC3)n2)c(OC)c1OC | 3.3% | -4.2% | -1.7% | ? | -2.7% | -2.8%
CCn1ncc(/C=N/NC(=O)c2ccc3c(c2)OCO3)c1C | 6.8% | 16.9µM* | -10.2% | -8.1% | 17.0% | 6.7%
O=C(c1ccccc1F)N1CCc2ccccc21 | -0.9% | 0.1% | -2.8% | 1.7% | 2.1% | -4.1%
CCn1c(COc2ccccc2Cl)nnc1SCC(=O)Nc1ncccc1C | -0.1% | 0.7% | 0.7% | 1.7% | -9.5% | 0.5%
CCN(CC)c1ccc(/C=N/NC(=O)c2cc3ccccc3[nH]2)cc1 | 19.2% | 12µM* | 3.2% | 7.7% | · | 2.2%
CCO[C@@H]1OC(C(=O)NCc2ccccc2)=C[C@H](c2coc3ccccc3c2=O)[C@H]1CCCO | -1.7% | 1.8% | -1.8% | -11.0% | · | 12.8%
C[C@H](NC(=O)c1ccc2ccccc2c1)C(=O)N1CCC2(CC1)NCCc1[nH]cnc12 | -11.9% | -6.4% | -2.9% | 0.0% | · | 1.0%
COc1ccc(/C=N/NC(=O)c2ccc(=O)n(C)c2)cc1OC | 1.7% | 7.2% | -3.9% | ? | 8.5% | ?
CC(C)n1ncc2c(C(=O)Nc3ccc(S(C)(=O)=O)cc3)cc(C3CC3)nc21 | -2.2% | 2.9% | -2.4% | ? | · | -0.9%
CN(c1ccc(C(=O)N2CCN(Cc3ccc4c(c3)OCO4)CC2)cc1)S(=O)(=O)c1ccccc1 | -17.4% | 2.3% | -3.3% | 23.1µM* | -68.7% | -16.3%
CCCc1ccc(-c2cc(N)n[nH]2)cc1 | ? | 7.57µM* | ? | ? | 17.1% | 16.4µM*
COc1cccc(OCc2cc(C(=O)NC3CCOCC3)no2)c1 | ? | 23.9µM* | ? | ? | · | ?
Cc1cc(C(=O)CSc2nc3ccccc3c(=O)[nH]2)c(C)n1C | ? | ? | ? | ? | 35.5µM* | 14.1µM*
Cc1ccc(-c2nc3ccc(C(=O)O)cc3nc2-c2ccc(C)cc2)cc1 | -4.3% | 0.7% | 0.3% | ? | -10.0% | -0.2%
O=C(O)c1ccc2c(c1)OCCOCCOCCOCCOCCO2 | 0.5% | 0.3% | -5.8% | 14.4% | · | -1.6%
COc1cc(NC(=O)c2nc3ccccc3n(C)c2=O)cc(OC)c1OC | · | -19.8% | · | · | -1.6% | ·
SMILES | Rab9 promoter act | FLuc counter | NPC1 promoter act | ELG1 DNA repair | SMN2 splice up | ELG1 genotoxic
CC1(C)OC(=O)C(=CNc2cccc(O)c2)C(=O)O1 | 0.0% | ? | 9.1% | -12.1% | 3.8% | 3.3%
O=C(CSc1nnc(-c2ccccc2Cl)o1)N1CCCC1 | ? | 15.1µM* | ? | ? | · | ?
C=CCc1ccc(OCCCOc2ccc(C(=O)O)cc2)c(OC)c1 | 5.3% | 10.7µM* | 15.3% | ? | 14.9% | 3.4%
O=C(Nc1nnc(C23CC4CC(CC(C4)C2)C3)s1)c1ccco1 | 1.78µM* | 2.13µM* | 1.78µM* | ? | 16.2% | 1.16µM*
CCOC(=O)c1c(C)[nH]c(C)c1C(=O)COC(=O)c1cccs1 | · | · | · | -1.9% | · | 5.4%
FC(F)(F)c1nc(-c2cccs2)ncc1-c1nnnn1-c1ccc(Cl)cc1 | -14.2% | 0.9% | -4.1% | 20.6µM* | -19.8% | -14.7%
N#CCC(=O)N/N=C/c1ccc(OC2CSC2)cc1 | 8.5% | -12.3% | 1.2% | 15.1% | 5.2% | 4.1%
COC(=O)c1c(-c2ccc(F)cc2)csc1NC(=O)c1ccco1 | 2.24µM* | 7.57µM* | ? | ? | -0.6% | 17.6%
COc1ccc(N2C(=O)C3C(C2=O)C2C=CC3C23CC3)c(OC)c1 (stereo not drawn) | 7.6% | 13.5µM* | -1.0% | ? | -0.9% | 5.6%
COc1ccc(CCNC(=O)CCc2c(C)nc3c(c(C)nn3-c3ccc(C)cc3)c2C)c(OC)c1 | · | -6.5% | · | · | 1.0% | ·
Cc1ccnc(Nc2nc(-c3ccc(Cl)cc3)cs2)c1 | 2.82µM* | 2.69µM* | 2.82µM* | ? | · | ?
Cc1ccc(S(=O)(=O)N(C)c2ccc(C(=O)N3CCN(Cc4ccc5c(c4)OCO5)CC3)cc2)cc1 | -30.2% | 3.9% | -13.0% | 6.51µM* | -69.1% | -6.2%
CCOc1ccccc1N1CCN(c2ncnc3scc(-c4ccc(OC)cc4)c23)CC1 | 7.5% | -0.9% | -2.8% | 14.6µM* | · | -33.6%
O=C(Nc1noc2ccccc12)c1c(F)cccc1F | · | 7.57µM* | · | · | 22.4µM* | ·
Cc1ccccc1C(=O)OCC(=O)Nc1cccc(S(=O)(=O)NC2=NCCC2)c1 | · | · | · | 4.0% | · | -1.2%
O=C1C(Nc2ccccc2)=CC(c2ccc(Br)cc2)N1c1ccccc1 (stereo not drawn) | · | 5.2% | · | · | 3.9% | ·
O=C(CSc1nc2ccccc2s1)N1CCN(C(=O)c2ccco2)CC1 | 11.7% | -3.7% | 15.7% | -17.6% | -7.5% | 2.2%
Cc1cc2cc(OCC(=O)O)ccc2n1C | 1.5% | -13.7% | -1.0% | 11.8% | 13.1% | -2.1%
NC(=O)c1nsc(C(=O)N(Cc2ccco2)C(C(=O)NCc2ccc(F)cc2)c2ccc(O)cc2)c1N (stereo not drawn) | -2.4% | 0.3% | -4.1% | 11.6µM* | · | -18.7%
CCCC1Cc2c(sc(N)c2C#N)CO1 (stereo not drawn) | -4.0% | 1.1% | -4.8% | 18.6% | -1.1% | 9.5%
COc1ccc(-c2cc(C(=O)NC3CCCCC3)no2)cc1OC | 6.3% | 1.2% | 0.4% | -17.8% | · | 2.9%
O=c1c(Cc2ccc(F)cc2)c(O)ccn1CCCN1CCOCC1 | -1.5% | -0.9% | -5.7% | 0.9% | 14.5% | 0.1%
